This passage reports inhibition results from PubChem BioAssay AID1347418 (Sanford-Burnham Center for Chemical Genomics, 2020).

Broadly, the inhibition is the drop in the measured response relative to a control, in per cent.

Hit rate of the full screen: of about 1,300 compounds, about 750 (58%) were called active. Some of the results follow.

The target of this experiment is Sulfhydryl oxidase 1 (Homo sapiens) (UniProt O00391). The experiment in a line: inhibition of human sulfhydryl oxidase QSOX1 – biochemical, ROS-Glo H2O2 luminescence, HTS, primary screen (AID 1347418). Conditions: recombinant QSOX1, ROS-Glo H2O2 luminescence; at 12.5 µM; hits give high values; active = any value above zero.
Sulfhydryl oxidase 1 (Homo sapiens), sequence (O00391 whole entry, looked up): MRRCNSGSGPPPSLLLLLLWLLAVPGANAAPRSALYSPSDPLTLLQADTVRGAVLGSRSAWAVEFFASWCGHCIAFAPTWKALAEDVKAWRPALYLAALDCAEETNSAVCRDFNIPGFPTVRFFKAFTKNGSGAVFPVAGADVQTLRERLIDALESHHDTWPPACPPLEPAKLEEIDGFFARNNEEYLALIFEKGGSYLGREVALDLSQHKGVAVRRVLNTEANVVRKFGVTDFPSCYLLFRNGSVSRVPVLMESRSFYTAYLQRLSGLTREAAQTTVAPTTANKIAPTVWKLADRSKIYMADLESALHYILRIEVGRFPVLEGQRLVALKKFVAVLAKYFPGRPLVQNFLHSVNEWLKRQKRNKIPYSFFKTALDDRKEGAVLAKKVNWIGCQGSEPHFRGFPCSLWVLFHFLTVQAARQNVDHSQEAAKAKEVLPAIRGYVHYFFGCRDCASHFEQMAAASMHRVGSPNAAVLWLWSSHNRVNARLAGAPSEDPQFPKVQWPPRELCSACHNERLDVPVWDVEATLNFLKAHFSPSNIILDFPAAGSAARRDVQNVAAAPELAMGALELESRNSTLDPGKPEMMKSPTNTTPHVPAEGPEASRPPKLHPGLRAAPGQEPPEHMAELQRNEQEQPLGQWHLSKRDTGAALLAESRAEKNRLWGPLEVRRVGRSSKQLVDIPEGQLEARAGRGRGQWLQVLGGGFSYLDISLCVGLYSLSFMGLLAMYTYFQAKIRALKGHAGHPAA
`CSc1ccc(C(=O)c2[nH]c(=O)[nH]c2C)cc1`: the inhibition was -1.7% (inactive). In the case of `CNC(=O)Oc1ccc2c(c1)[C@]1(C)CCN(C)[C@@H]1N2C` it was 2.6% (active); in that of `O=[N+]([O-])c1ccc(CSc2ncnc3c2ncn3[C@@H]2O[C@H](CO)[C@H](O)C2O)cc1` (some centres undefined), -2.9% (inactive); in that of `OCCN1CCN(CC/C=C2/c3ccccc3Sc3ccc(C(F)(F)F)cc32)CC1`, 0.6% (active).

For the compound `CC(C(=O)O)c1ccc(CC2CCCC2=O)cc1` (centres undefined), the inhibition was 0.1% (active). Turning to `O=C(CCc1ccc(O)cc1)c1c(O)cc(O)cc1O`, the inhibition was 6.2% (active). In the case of `Cc1[nH]c(=O)c(C#N)cc1-c1ccc2nccn2c1` it was 7.1% (active); in that of `CCCCCCN(CCCCCC)C(=O)Cc1c(-c2ccc(F)cc2)[nH]c2ccccc12`, -2.9% (inactive). Take `CO/N=C(\C(=O)N[C@@H]1C(=O)N2C(C(=O)O)=C(COC(C)=O)CS[C@H]12)c1csc(N)n1`: the inhibition was -6.9% (inactive). In the case of `Cc1nc2sccn2c(=O)c1CCN1CCC(=C(c2ccc(F)cc2)c2ccc(F)cc2)CC1` it was 1.1% (active); in that of `Cc1nc(N=NC2=[C+]C3=C(C=C([N+](=O)[O-])[C+]=C3S(=O)(=O)[O-])C(S(=O)(=O)[O-])=[C+]2)c(COP(=O)([O-])O)c(C=O)c1O`, 2.8% (active); in that of `CC12C(=O)OC(=O)C1(C)C1CCC2O1` (centres undefined), -4% (inactive). In the case of `CC[C@@H]1Cc2cc(O)ccc2C2=C1c1ccc(O)cc1C[C@H]2CC` it was 41.5% (active). In the case of `CC(CN1c2ccccc2Sc2ccccc21)N(C)C` (centres undefined) it was 43.7% (active); in that of `N=C(N)c1ccc(N)cc1`, 5.7% (active); in that of `CC(C)NCC(O)c1ccc(NS(C)(=O)=O)cc1` (centres undefined), -5.9% (inactive).

As to `COc1ccc(CCN(C)CCCC(C#N)(c2cc(OC)c(OC)c(OC)c2)C(C)C)cc1OC` (centres undefined), the inhibition was 4% (active). For `NC(N)=NC(N)=Nc1ccccc1`, the inhibition was -4.7% (inactive).

In the case of `O=C1/C(=C/c2ccsc2)CC/C1=C\c1cccs1`, the inhibition is 3.3% (active). Under `CN1CCc2cc(NC(=O)Nc3cccnc3)ccc21` stands 7.1% (active); under `CN(C)CCCN1c2ccccc2Sc2ccc(Cl)cc21`, 39.2% (active); under `CN1CCc2cccc3c2C1Cc1ccc(O)c(O)c1-3` (centres undefined), 17.1% (active). As for `Nc1ncnc2c1ncn2[C@@H]1O[C@H](COP(=O)(O)CP(=O)(O)OP(=O)(O)O)[C@H](O)C1O` (some centres undefined), the inhibition was -6.5% (inactive).

With `C[C@]12CCC(=O)C=C1CC[C@@H]1[C@@H]2[C@@H](O)C[C@@]2(C)[C@H]1CC[C@]2(O)C(=O)CO`, the inhibition is -7.5% (inactive).

Turning to `CC1=C(CC(=O)O)c2cc(F)ccc2/C1=C\c1ccc(S(C)(=O)=O)cc1`, the inhibition was 3.1% (active).

In the case of `CCn1nc(C(=O)O)c(=O)c2cc3c(cc21)OCO3`, the inhibition is 3.1% (active). In the case of `NC(=O)OCC(COC(N)=O)c1ccccc1` it was 1.7% (active). Under `CC(=O)Oc1ccccc1C(=O)O` stands 0.3% (active). As for `N[C@H](C(=O)O)[C@H]1C[C@@H]1C(=O)O`, the inhibition was 0.2% (active).

For `N#C/C(=C\c1ccc(O)c(O)c1)C(=O)NCc1ccccc1`, the inhibition was 26.3% (active). In the case of `CNCCC(Oc1ccc(C(F)(F)F)cc1)c1ccccc1` (centres undefined) it was 2.1% (active). Under `C=CCNc1ncnc2ccc(Br)cc12` stands -1.1% (inactive); under `C=CCN1CCc2c(cc(O)c(O)c2Br)[C@@H](c2ccccc2)C1`, 26.8% (active). Under `CCC1(c2ccccc2)C(=O)NCNC1=O` stands 2.4% (active). On to `CC(CCc1ccc(O)cc1)NCCc1ccc(O)c(O)c1` (centres undefined), for which the inhibition was 17.1% (active). In the case of `c1cc(CN2CCCCC2)cc(OCCCNc2nc3ccccc3s2)c1` it was 3.8% (active); in that of `CC(N)=NCCCC[C@@H](N)C(=O)O`, -0.6% (inactive).

`COc1cc2nc(N3CCN(C(=O)OCc4ccccc4)C(C(=O)NC(C)(C)C)C3)nc(N)c2cc1OC` (centres undefined): the inhibition was 4.3% (active). Under `CC(=O)N[C@@H](Cc1c[nH]c2ccccc12)C(=O)OCc1cc(C(F)(F)F)cc(C(F)(F)F)c1` stands 2% (active); under `NC(=O)c1ccccc1`, 7.2% (active); under `COC(=O)C1=C(C)NC(C)=C(C(=O)OC(C)(C)CN(C)CCC(c2ccccc2)c2ccccc2)C1c1cccc([N+](=O)[O-])c1` (centres undefined), -1.4% (inactive). In the case of `Nc1nc2ccc(OC(F)(F)F)cc2s1` it was -3.9% (inactive); in that of `O.O.[NH2-].[NH2-].[NH2-].[NH2-].[NH2-].[NH2-].[NH2-].[NH2-].[NH2-].[NH2-].[NH2-].[NH2-].[NH2-].[NH2-].[Ru].[Ru].[Ru]`, 20.7% (active). Turning to `N=c1ccn2c(n1)OC1C(O)[C@@H](CO)O[C@H]12` (some centres undefined), the inhibition was 7.2% (active).

Consider `C[C@H](O)C(=O)C1=Nc2c(nc(N)[nH]c2=O)NC1`, for which the inhibition is 0.2% (active). `NCCCCC(=O)O`: the inhibition was -2.5% (inactive). In the case of `NCCCCN=C(N)N` it was 2.1% (active); in that of `O=C1NC(=O)C(c2ccccc2[N+](=O)[O-])=C1Nc1ccc(O)c(Cl)c1`, 35.4% (active). In the case of `CCCC(CCC)C(=O)O` it was -0.3% (inactive); in that of `O=C(c1ccc(OCCCc2cnc[nH]2)cc1)C1CC1`, -3.2% (inactive). In the case of `C[C@H]1CC2C3CCC4=CC(=O)C=C[C@]4(C)[C@@]3(Cl)[C@@H](O)C[C@]2(C)[C@@]1(O)C(=O)CO` (some centres undefined) it was 8.8% (active); in that of `Cc1ccc2c(c1)C(N1CCN(C)CC1)=Nc1cccnc1N2`, 15.5% (active). With `CCN1C(=O)C=CC1=O`, the inhibition is -3.8% (inactive). Under `CCCC[C@@]1(C2CCCC2)Cc2cc(OCC(=O)O)c(Cl)c(Cl)c2C1=O` stands 4.2% (active); under `Fc1ccc(CN(C2=NCCN2)c2c(Cl)cccc2Cl)cc1`, 1.1% (active); under `CCCCS(=N)(=O)CCC(N)C(=O)O` (centres undefined), 5.6% (active). Turning to `Cc1cn([C@H]2C[C@@H](N=[N+]=[N-])[C@@H](CO)O2)c(=O)[nH]c1=O`, the inhibition is 1.9% (active). In the case of `Cc1cc(C)c(/C=C2\C(=O)Nc3ccccc32)[nH]1` it was 36.3% (active). `NC1(C(=O)O)CCc2cc(C(=O)O)ccc21` (centres undefined): the inhibition is -2.9% (inactive). Under `CCCN(CCc1ccccc1)C1CCc2c(O)cccc2C1` (centres undefined) stands -0.3% (inactive); under `NC1CCN(O)C1=O` (centres undefined), 1.1% (active). For the compound `CN(C)c1cc2c(Nc3ccc4c(cnn4Cc4ccccc4)c3)ncnc2cn1`, the inhibition is -0.7% (inactive).

On to `CCOC(=O)C(C)Oc1cccc2c(=O)n(CC(=O)Nc3ccc4c(c3)OCCO4)ccc12` (centres undefined), for which the inhibition was -3.2% (inactive).

Consider `Cn1ccnc1`, for which the inhibition was -4.4% (inactive). As for `CCCn1c(=O)c2[nH]c(-c3ccc(S(=O)(=O)O)cc3)nc2n(CCC)c1=O`, the inhibition was -0.7% (inactive). In the case of `COc1cccc(C(=O)NCCN2CCN(c3ccc(Cl)cc3)CC2)c1` it was 21.7% (active); in that of `NC(Cc1ccc(Cl)cc1)C(=O)O` (centres undefined), -3.4% (inactive); in that of `C=CCc1cccc(/C=N/NC(=O)CN2CCN(Cc3ccccc3)CC2)c1O`, -3.2% (inactive). In the case of `NS(=O)(=O)C1=[C+]C=[C+]c2c1c([N+](=O)[O-])cc1nc([O-])c([O-])nc21`, the inhibition was -4.9% (inactive).

For `Cn1c(=O)c2[nH]c(-c3ccccc3)nc2n(C)c1=O`, the inhibition is -2.7% (inactive). In the case of `Cc1nc(N=Nc2ccc(C(=O)O)cc2)c(COP(=O)(O)O)c(C=O)c1O` it was 0.9% (active); in that of `CCNC(=O)[C@H]1O[C@@H](n2cnc3c(N)nc(NCCc4ccc(CCC(=O)O)cc4)nc32)C(O)[C@H]1O` (some centres undefined), 1.5% (active); in that of `C[C@@H]1C(=O)NC2=Nc3cccc(Cl)c3CN21`, -4.6% (inactive). In the case of `Nc1ncnc2c1ncn2[C@@H]1O[C@H](COP(=O)(O)OP(=O)(O)OP(=O)(O)OP(=O)(O)OC[C@@H]2O[C@H](n3cnc4c(N)ncnc43)C(O)[C@@H]2O)[C@H](O)C1O` (some centres undefined) it was 3.7% (active); in that of `OC(CN1CCN(c2cccc(Cl)c2)CC1)C(c1ccccc1)c1ccccc1` (centres undefined), 5.1% (active). In the case of `O=C(CCCCCN1CCN(c2ccccc2-c2ccccc2)CC1)NC1CCCc2ccccc21` (centres undefined) it was 2.4% (active); in that of `CCCC1O[C@@H]2C[C@H]3[C@@H]4CCC5=CC(=O)C=C[C@]5(C)[C@H]4[C@@H](O)C[C@]3(C)[C@]2(C(=O)CO)O1` (some centres undefined), -0.8% (inactive); in that of `C=C1C(=O)O[C@@H]2[C@H]3O[C@]3(C)CCC=C(C)CC[C@@H]12`, 0.5% (active). Turning to `Cc1ccccc1C(OCCN(C)C)c1ccccc1` (centres undefined), the inhibition is -1.5% (inactive). Under `CN(C)CCCN1c2ccccc2CCc2ccc(Cl)cc21` stands 2.6% (active); under `N#C/C(=C\c1ccc(O)c(O)c1)C(=O)Nc1ccccc1`, 26.5% (active). Under `CN/C(=C\[N+](=O)[O-])NCCSCc1ccc(CN(C)C)o1` stands -12.3% (inactive); under `O=C(O)/C=C/c1cnc[nH]1`, 1% (active).

As for `N[C@@H](Cc1ccc(O)c(O)c1)C(=O)O`, the inhibition is 9.8% (active). Take `COc1cc2ncnc(Nc3cccc(Cl)c3)c2cc1OC`: the inhibition is -1.3% (inactive). In the case of `Clc1ccc(N2CCN(Cc3cc4ccccn4n3)CC2)cc1`, the inhibition was 21.7% (active). Consider `OCCN1CCN(CCCN2c3ccccc3Sc3ccc(C(F)(F)F)cc32)CC1`, for which the inhibition was 43.6% (active). Turning to `Oc1ccccc1O`, the inhibition is 5.6% (active). In the case of `NCCCCCC(=O)O` it was 5% (active); in that of `N[C@@H](Cc1ccc(O)c(I)c1)C(=O)O`, -5.7% (inactive); in that of `CN1CCCC1CCOC(C)(c1ccccc1)c1ccc(Cl)cc1` (centres undefined), 0.6% (active). Under `NC(=O)c1ccc2[nH]ccc2c1` stands 0.6% (active). In the case of `CN1CCN(C2=Nc3cc(Cl)ccc3Nc3ccccc32)CC1` it was 22.2% (active). On to `Cc1cccc(C#Cc2ccccc2)n1`, for which the inhibition was 2.9% (active).

As for `Nc1cc(Cl)c(NC2=NCCN2)c(Cl)c1`, the inhibition is -2.8% (inactive).

For `O=c1onc2cnc3ccccc3n12`, the inhibition is 1.7% (active). On to `CN1CC(O)C(O)C(O)C1CO` (centres undefined), for which the inhibition is 3.8% (active). Under `C[C@H](NC(=O)/C(C#N)=C/c1ccc(O)c(O)c1)c1ccccc1` stands 24.4% (active); under `O=C(C1CCCCC1)N1CC(=O)N2CCc3ccccc3C2C1` (centres undefined), 1.7% (active); under `O=C(O)Cc1ccc(O)c(O)c1`, 5.6% (active). As to `O=c1[nH]c2cc(Cl)ccc2c(O)c1-c1ccc(Oc2ccccc2)cc1`, the inhibition is -2.9% (inactive). As to `COCCCC/C(=N\OCCN)c1ccc(C(F)(F)F)cc1`, the inhibition was -2% (inactive). Under `O=c1n(CCCN2CCN(c3cccc(Cl)c3)CC2)nc2ccccn12` stands 8.6% (active).

Consider `C=Cc1c(C)c2cc3[nH]c(cc4nc(cc5nc(cc1[nH]2)C(C)=C5CCC(=O)O)C(CCC(=O)O)=C4C)c(C)c3C=C`, for which the inhibition was -1.1% (inactive). For the compound `COCCOC(=O)C1=C(C)NC(C)=C(C(=O)OC(C)C)C1c1cccc([N+](=O)[O-])c1` (centres undefined), the inhibition is -2.5% (inactive).

`NC(=O)CC[C@H](N)C(=O)O`: the inhibition is 2.8% (active). Turning to `COC1(C2=NCCN2)COc2ccccc2O1` (centres undefined), the inhibition was 3.2% (active).

Take `C[C@@H](CN1CCC(Cc2ccccc2)CC1)[C@@H](O)c1ccc(O)cc1`: the inhibition is 3.4% (active). In the case of `N=C(N)SCCc1ccc(CCSC(=N)N)cc1` it was -2.2% (inactive).
